# The supplement of paper PMC3334620
# Whole data set: some 33,000 sequences, median “E-score (-0.5 to 0.5)” near -0.016, cut for the highest 2% near 0.31. This is one part of a sample in which the highest values are shown more often than they occur.
# Target: Cst6 (UniProt P40535)
# Test: PBM E-score (8-mer binding enrichment) (E-score (-0.5 to 0.5)); higher = stronger / more preferred TF binding
# Conditions: protein concentration: 200 nM; construct: GST-DNA-binding domain
# Method: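 Universal 'all 10-mer' protein binding microarrays (Agilent AMADID 015681) probed with GST-tagged S. cerevisiae TFs (full-length or DBD) made by in vitro transcription/translation (PURExpress), about 100-200 nM. Bound TF was detected with fluorescent anti-GST. Each ungapped 8-mer (which stands for itself and its reverse complement) is scored by the PBM enrichment score (E-score), a modified Wilcoxon-Mann-Whitney statistic from -0.5 to +0.5, computed with the Universal PBM Analysis Suite. Scale: above 0.35 generally sequence-specific binding.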
# Sequence of UniProt P40535 (P40535 whole entry): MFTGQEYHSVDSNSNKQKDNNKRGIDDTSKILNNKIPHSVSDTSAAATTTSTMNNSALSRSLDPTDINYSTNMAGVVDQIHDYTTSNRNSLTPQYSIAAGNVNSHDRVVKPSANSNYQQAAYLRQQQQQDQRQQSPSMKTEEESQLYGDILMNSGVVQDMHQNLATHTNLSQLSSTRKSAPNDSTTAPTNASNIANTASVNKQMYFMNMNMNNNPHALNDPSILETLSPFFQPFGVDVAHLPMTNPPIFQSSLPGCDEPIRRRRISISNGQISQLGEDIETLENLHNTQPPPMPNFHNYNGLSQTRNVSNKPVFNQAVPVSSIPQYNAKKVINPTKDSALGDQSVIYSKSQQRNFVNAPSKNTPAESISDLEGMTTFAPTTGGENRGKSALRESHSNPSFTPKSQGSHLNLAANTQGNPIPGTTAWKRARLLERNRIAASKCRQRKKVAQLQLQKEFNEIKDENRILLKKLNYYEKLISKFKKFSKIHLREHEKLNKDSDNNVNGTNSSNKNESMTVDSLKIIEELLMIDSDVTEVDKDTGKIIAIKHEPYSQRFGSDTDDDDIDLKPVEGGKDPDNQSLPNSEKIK
row,Sequence,PBM E-score
1,ATGGGTCC,-0.242
2,GAGACGAA,-0.099
3,ACTTTAAT,0.107
4,ATTACGCG,0.326
5,CCGTACCG,-0.0599
6,TGGTCACA,0.0201
7,GCATAACA,0.124
8,CGTATGAG,0.133
9,AAGACGGA,0.00374
10,CCCATAAA,-0.0662
11,TCATAACA,0.311
12,ATGTATGG,0.0177
13,GATGTCAA,0.245
14,CTCATAGA,0.0631
15,CAGTGTGA,0.158
16,AGGTATTC,0.0784
17,ATATGACG,0.472
18,CTGACAGC,-0.148
19,CCAAAGCC,-0.0189
20,GACGTAAC,0.46
21,GCATTACA,0.187
22,TAAATTTA,0.237
23,CCTACGTA,0.297

row,Sequence,PBM E-score
1,AGGGCAAT,-0.0329
2,GGAGCAGA,-0.114
3,ATGATGCG,0.296
4,ATGTCAGG,0.176
5,GTCAATGA,0.235
6,GTGCGGCA,0.311
7,CTTCTTAC,-0.0252
8,AATATTAA,0.334
9,AATAATAT,0.305
10,AGCCAAAG,-0.114
11,ATATGCAC,0.0769
12,AGATTCAC,-0.122
13,GGTCATAA,0.213
14,GACGCATC,0.0635
15,ACCCCCCC,-0.357
16,GTAATATA,0.354
17,CACCATTC,0.0213
18,ATCTCTCG,-0.0585
19,CCGTACTC,-0.113
20,ACATGGGT,0.00268
21,GCATAATA,0.227
22,TCACCAAA,0.326
23,AAGTGACC,-0.131

row,Sequence,PBM E-score
1,CAACTGAC,0.0886
2,ATGTCAAC,0.251
3,GGACGTAA,0.279
4,ATTATTTA,0.305
5,GGTATGAC,0.191
6,GTTGACGA,0.192
7,GACGTCCA,0.276
8,GAAAAGAC,0.222
9,GCCGCCGC,0.205
10,ACGACGTC,0.218
11,CACTTACG,0.351
12,TCCGTAAA,-0.0237
13,CCAGATAG,-0.0711
14,ATTCGATG,0.105
15,GACGCATA,0.315
16,ATTATGAA,0.292
17,TGAGGTAA,0.414
18,GCCATCAA,-0.169
19,CCTTATGA,0.159
20,GTTGATGA,0.309
21,ATCACCAC,0.244
22,CCTCGTCG,-0.0925
23,CGCGGCAA,0.134

row,Sequence,PBM E-score
1,AAATTACG,0.336
2,CGTACGTC,0.31
3,AAACTGAT,0.0925
4,GTATGTCA,0.422
5,GGGAAAAC,-0.0343
6,CACCAAAC,0.17
7,TACTGGCA,-0.0625
8,AGTAATTC,0.189
9,CCTATGAC,0.221
10,GGGCTGGA,-0.295
11,AAGAGTGT,0.0413
12,CTTGAAAA,0.216
13,GTGACGTA,0.496
14,ATACGGCC,0.138
15,CTATAATA,0.0135
16,ATCACTCA,0.138
17,ATGAAATA,0.283
18,AAGTCATG,0.185
19,CCACGCAA,0.043
20,CCATTCTA,-0.0992
21,ATTACGAA,0.305
22,AGAACGTC,0.142
23,CCTCAACG,-0.102

row,Sequence,PBM E-score
1,CCCGCTCA,-0.0513
2,GTCATCTA,0.368
3,CAACGCCG,0.191
4,CCGAGTTC,-0.063
5,CTCACTCA,0.0247
6,TTAAATAA,0.18
7,TCGTCACA,0.368
8,AAACGCCA,0.18
9,ACCGTCCC,-0.173
10,CGTATGAA,0.319
11,ATTGCTCC,-0.0682
12,GAAATTGA,0.153
13,ACACGGAC,-0.00107
14,CGTCACTA,0.459
15,GATACGTA,0.332
16,ATGTAAAT,0.309
17,CGGTCATC,0.085
18,AAACGTAT,0.276
19,CCATCACC,0.15
20,AGTAACTG,0.00693
21,ATCGACCA,-0.228
22,GTGACGAA,0.454
23,CTTATAAA,0.138
